# Compounds with a hit are over-represented: about 5.2% of the library has one in this group of screens.
# Tau fluor cs: counter-screen for tau fibril formation inhibitors | tau K18 P301L Alexa594 fluorescence, heparin fibrillization | Potency, µM (titrated, usually from 57.7 µM), without a hit: at the top dose activity change, negative = decrease | 280,000 tested, 0.93% active | AID 1463; further: potency means the concentration at half of the fitted maximal effect; nearly all actives have a fitted effect of over 55% in size
#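 Human tau K18 P301L (15 uM unlabeled, 0.24 uM Alexa 594-labeled) in 100 mM sodium acetate pH 7 with 20 uM heparin, 6 hr at 37 C. ThT 30 uM added, 1 hr ambient; Alexa 594 FP and total fluorescence read at 555/632 nm.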
# Tau ThT inhib: tau fibrillization inhibition (ThT binding); Potency, µM (highest dose often 57.4 µM), for the others: at the highest dose activity, negative = inhibition, usual class: inhibitors; P10636; AID 1460; recombinant tau K18 P301L (four-repeat tau fragment), heparin-induced fibrillization, ThT fluorescence; 270,000 tested, 2.1% active; further: potency means the concentration at half of the fitted maximal effect; nearly all actives have a fitted effect of over 55% in size
# Target sequence (P10636 561-689 P618L limits assumed): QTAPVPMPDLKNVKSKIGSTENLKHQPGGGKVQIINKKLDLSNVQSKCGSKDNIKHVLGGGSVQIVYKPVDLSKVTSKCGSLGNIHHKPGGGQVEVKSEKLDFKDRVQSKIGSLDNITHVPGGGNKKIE
#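 K18 P301L tau (15 uM + 0.24 uM Alexa 594-tagged), heparin 20 uM, NaOAc pH 7, 6 h 37 C; ThT 30 uM, 1 h RT, ex 450/em 510 nm.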
# Sfp PPTase inh: blocks B. subtilis Sfp PPTase activity; Potency, µM, for inactives: largest response in the series, negative = inhibition, most hits filed as inhibitors; 310,000 tested, 3.5% active; Biochemical Sfp PPTase activity, qHTS; Q9F4F7;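 further: the enzyme is Sfp with the accession as filed and its product quenches rhodamine fluorescence; potency means the concentration at half of the fitted maximal effect; 0% = enzyme reaction without inhibitor and -100% = no enzyme wells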
#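 Fluorescence-quenching assay with 15 nM Sfp, 5 uM rhodamine-CoA and 12.5 uM BHQ-2-labelled ybbR peptide in pH 7.6 Hepes/MgCl2 buffer. Enzyme was pre-incubated with compound for 15 min at room temperature. Rate was taken from the 30-min fluorescence change (525/598 nm).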
# FBPA coupling cs: counter-screen for Giardia aldolase inhibitors: coupling enzyme system; coupling enzyme system counterscreen, AmpLite Red fluorescence; activity change, negative = inhibition, % at 58.2 µM, hits read low; 290,000 tested, 0.67% active; AID 2472; in the data active means activity change below about -30%
#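 Fluorescence at 525 nm excitation and 598 nm emission measured inhibition of the coupled detection system without aldolase. Compounds (at 57.5 uM final) were preincubated 10 min at room temperature with coupling enzyme reagent before a 20 min substrate/AmpLite Red step.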
# Tau FP inhib: inhibitors of human tau fibril formation | K18 P301L tau heparin fibrillization, Alexa594 FP, 6 h | Potency, µM (top dose mostly 57.7 µM), without a hit: at the top dose activity, negative = inhibition, actives largely listed as inhibitors | 280,000 tested, 0.39% active; further: potency means the concentration at half of the fitted maximal effect; nearly all actives have a fitted effect of over 55% in size
#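 Human K18 P301L fragment (15 uM unlabeled plus 0.24 uM Alexa 594-labeled) in 100 mM sodium acetate pH 7 with compound, aggregation induced by 20 uM heparin for 6 hr at 37 C. ThT (30 uM) added for 1 hr, then Alexa 594 FP read.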
# Numbers without * were called inactive; ? = inconclusive; . = no result given; ! = not active in a repeat; [ ] = remark or other dose. Unless noted, the call rests on the fitted dose curve; in most records, active means well fitted curve in the direction sought with a large enough effect; inconclusive means small, poorly fitted or top-dose-only effect, or another doubt; inactive means no such curve, though single readings can be large; an effect the other way counts as inactive or inconclusive. Unless noted, on the % scale 0 is the no-effect control and ±100 the full control effect.
SMILES,Tau fluor cs,Tau ThT inhib,Sfp PPTase inh,FBPA coupling cs,Tau FP inhib
c1ccc(N2CCN(c3nc4cc5c(cc4s3)OCO5)CC2)cc1,-18.1%,2.51µM*,44.7µM*,0.3,-3.7%
COc1ccc(C(=O)Nc2ccccc2C(=O)NC(Cc2ccc(O)cc2)C(=O)NNC(=O)c2ccccc2Cl)cc1 (stereo not drawn),-2.7%,6.8%,44.7µM*,1.3,0.1%
CCn1c2ccc(OC)cc2c2nc3ccccc3nc21,-6.4%,4.7%,9.4%,-0.6,-9.5%
COC(=O)c1c(NC(=O)c2c(-c3ccccc3Cl)noc2C)sc2c1CCC2,-23.7%,-12.1%,28.2µM*,-1.6,-15.4%
N/C(=N\OC(=O)CCc1ccccc1)c1ccc(Br)cc1,-14.4%,-15.8%,4.2%,-0.2,5.7%
CC(=O)Nc1ccc(OCCOc2ccc([N+](=O)[O-])cc2)cc1,-13.8%,?,89.1µM*,0.7,-7.1%
Nc1c(C(=O)NCc2cccs2)nnn1CC(=O)Nc1cccc(F)c1,-6.2%,-4.4%,.,.,-12.7%
c1ccc2c(Nc3nc4c(s3)CCCC4)cccc2c1,?,?,50.1µM*,.,3.7%
COc1cc(C(c2c(C)[nH][nH]c2=O)c2c(C)[nH][nH]c2=O)cc([N+](=O)[O-])c1O,-25.4%,14.1µM*,-14.4%,-28.4,?
CC(C)CCNC(=O)c1ccc2nc(CCc3ccccc3)oc2c1,6.4%,10.9%,.,.,-6.7%
COc1ccc2nc(NC(=O)c3nc(SCc4ccccc4F)ncc3Cl)sc2c1,-12.6%,0.5%,.,.,3.9%
Cc1ccc(-n2nnnc2CNC(=O)c2ccccc2)cc1C,0.0%,6.9%,.,.,-7.1%
Cc1ccc(NS(=O)(=O)c2ccc3c(c2)CCCN3C(=O)C2CCC2)c(C)c1,-16.7%,-2.9%,.,.,3.3%
COc1ccc(-n2c(CN3CCOCC3)nc3ccc([N+](=O)[O-])cc3c2=O)c(OC)c1,.,.,?,-1.7,.
Cc1ccc(CN2CCN(C3CCN(S(=O)(=O)N(C)C)CC3)C(=O)C2=O)cc1,3.3%,3.1%,.,.,6.0%
COc1ccc(OCc2nnc3n2N=C(c2ccc(OC)cc2)CS3)cc1,-9.2%,-8.2%,11.3%,2.1,10.4%
CCOc1ccccc1NC(=O)C1CCN(S(=O)(=O)c2ccc3c(c2)CCCN3C(C)=O)CC1,-13.2%,-7.1%,.,.,-11.8%
CCOC(=O)C1=C(C)Nc2nc(SCC)nn2C1c1ccc(OC)cc1 (stereo not drawn),-8.7%,1.9%,-4.0%,-2.4,-5.3%
CCN(CC)C(=O)c1sc2nc(N3CCOCC3)c3c(c2c1N)CCCC3,-27.7%,?,44.7µM*,-0.4,-7.7%
Cc1ccc2nc(SCC(=O)Nc3ccc(C)c([N+](=O)[O-])c3)[nH]c2c1,?,?,0.9%,-6.0,?
O=C1C(Cl)=C(Nc2cccc(O)c2)C(=O)N1Cc1ccccc1,?,14.1µM*,-3.1%,0.6,-6.0%
N#CC1=C(N)NC(SCc2ccc(Cl)cc2)=C(C#N)C12CCCCC2,8.91µM*[quencher],?,4.5%,-3.9,6.1%
CCOC(=O)c1nnc(-c2ccccc2)nc1NCc1ccc(Cl)cc1,-17.2%,?,50.1µM*,0.7,5.3%
Cc1cccc(NC(=O)C2CCC(CNS(=O)(=O)c3csc(C(N)=O)c3)CC2)c1C (stereo not drawn),-0.8%,-3.2%,.,.,-4.7%
COCCCNC(=O)c1ccc(Cn2c(=O)c3ccccc3n(CC(N)=O)c2=O)cc1,-4.2%,-1.8%,.,.,-2.1%
SMILES,Tau fluor cs,Tau ThT inhib,Sfp PPTase inh,FBPA coupling cs,Tau FP inhib
Cc1cc(C)cc(OCC(=O)Nc2cccc(-c3nc4ccccc4[nH]3)c2)c1,11.2µM*[quencher],-14.2%,.,.,22.4µM*
CN1CCc2c(sc(/N=C/c3c[nH]c4ccccc34)c2C#N)C1,?,14.1µM*,?,-30.0,?
COc1ccc(CCNC(=O)Cn2cc(S(=O)(=O)Cc3ccccc3Cl)c3ccccc32)cc1OC,-24.4%,-14.9%,.,.,-0.4%
CCCOc1ccc(-c2nn(-c3ccccc3)cc2C2NC(=O)NC(C)=C2C(=O)OC)cc1C (stereo not drawn),-24.7%,-11.0%,.,.,?
Cn1nc(-c2ccccc2)cc1NC(=O)Nc1ccc(C(C)(C)C)cc1,12.6µM*[quencher],-0.3%,25.3%,-5.5,28.2µM*
CN(C)c1ccc(/C=N/NC(=O)C(O)(c2ccccc2)c2ccccc2)o1,-6.5%,?,2.82µM*,-9.2,-6.9%
COCCSc1ccccc1C(=O)Nc1ccccc1C(C)C,-6.5%,-1.0%,17.8µM*,0.3,-9.0%
CC(C)N1CCc2[nH]c(=S)[nH]c(=O)c2C1,-9.5%,-3.2%,44.7µM*,-3.1,3.4%
NC(=S)N/N=C/c1ccc(-c2cc(Cl)ccc2Cl)o1,?,?,-24.2%,-3.5,0.3%
O=C(N/N=C/c1ccccc1F)c1cccc2ccccc12,.,.,14.6%,2.6,.
O=C(O)c1ccc(/C=N/Nc2nc3ccccc3[nH]2)cc1,-14.1%,-15.8%,-9.0%,6.3,-4.5%
COc1ccc(C2c3sc(=O)[nH]c3SCC2C(N)=O)cc1 (stereo not drawn),1.2%,3.5%,22.9%,-0.8,-4.4%
S=c1nc(COc2ccccc2)[nH]c2ccccc12,.,.,31.6µM*,-8.0,.
Fc1ccc(N2CCN(c3ncnc4[nH]ncc34)CC2)cc1,-9.0%,?,.,.,4.8%
COc1cc(C(=O)Oc2c(OC)cc(C(=S)N3CCOCC3)cc2OC)cc(OC)c1OC,.,.,9.5%,0.4,.
COc1ccc(CN=Cc2[nH]c3ccc(Br)c(Cl)c3c2O)cc1,?,15.8µM*,-16.8%,-30.4*,?
COc1ccc(-c2nn(C)c3sc(C(=O)Nc4cc(OC)c(OC)c(OC)c4)cc23)cc1OC,2.51µM*[quencher],?,.,.,?
CC(C)c1ccc2c(c1)NC(c1ccc(F)cc1)=NC(c1cccs1)=N2,?,?,.,.,-13.0%
CC(=O)c1ccc(NC(=O)Nc2sc(NS(=O)(=O)c3ccccc3)nc2C)cc1,?,?,?,0.5,6.0%
Cc1ccc(N=C2NC(=O)/C(=C/c3cccn3C)S2)cc1C,-21.5%,?,14.2%,-1.8,-3.6%

# Screening results: PubChem, National Center for Advancing Translational Sciences (NCATS)
